A selection: hits, their analogues and other compounds. The true share with any hit is near 1.2%.
KCNH2 3.1 inh = qHTS for Inhibitors of KCHN2 3.1: Mutant qHTS | U2OS KCNH2 3.1, thallium flux FluxOr; active compounds read low | hit rate 0.95% among 340,000 | AID 720553, 2013 | activity change, % (tested at about 1.8 µM) | Potassium voltage-gated channel subfamily H member 2, brain isoform KCNH2 3.1 (human);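 active means maximum activity change below -70%; inconclusive means maximum activity change from -70% to -50%; inactive means maximum activity change above -50%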;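 further: thallium influx rate constant from kinetic fluorescence after stimulation buffer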
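Thallium flux via FluxOr fluorescence (Red40 quencher, 45 min loading) in U2OS cells virally expressing the KCNH2 3.1 isoform (1.77 x 10^8 /mL virus, overnight at 37 C). Rate constants from 2-min kinetic reads post-stimulation, normalised to positive and negative controls.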
GCN5L2 inh = qHTS Assay for Inhibitors of GCN5L2. AID 504327, 2011. Histone acetyltransferase KAT2A (Homo sapiens), Q92830. hit rate 0.21% among 390,000. Potency, µM (series often up to 58.9 µM), without a hit: at the highest dose activity change, negative = inhibition, most hits filed as inhibitors. GCN5L2 HAT assay, ThioGlo1 CoA-SH fluorescence; further: potency means the concentration at half of the fitted maximal effect
Target sequence (Q92830 whole entry, looked up): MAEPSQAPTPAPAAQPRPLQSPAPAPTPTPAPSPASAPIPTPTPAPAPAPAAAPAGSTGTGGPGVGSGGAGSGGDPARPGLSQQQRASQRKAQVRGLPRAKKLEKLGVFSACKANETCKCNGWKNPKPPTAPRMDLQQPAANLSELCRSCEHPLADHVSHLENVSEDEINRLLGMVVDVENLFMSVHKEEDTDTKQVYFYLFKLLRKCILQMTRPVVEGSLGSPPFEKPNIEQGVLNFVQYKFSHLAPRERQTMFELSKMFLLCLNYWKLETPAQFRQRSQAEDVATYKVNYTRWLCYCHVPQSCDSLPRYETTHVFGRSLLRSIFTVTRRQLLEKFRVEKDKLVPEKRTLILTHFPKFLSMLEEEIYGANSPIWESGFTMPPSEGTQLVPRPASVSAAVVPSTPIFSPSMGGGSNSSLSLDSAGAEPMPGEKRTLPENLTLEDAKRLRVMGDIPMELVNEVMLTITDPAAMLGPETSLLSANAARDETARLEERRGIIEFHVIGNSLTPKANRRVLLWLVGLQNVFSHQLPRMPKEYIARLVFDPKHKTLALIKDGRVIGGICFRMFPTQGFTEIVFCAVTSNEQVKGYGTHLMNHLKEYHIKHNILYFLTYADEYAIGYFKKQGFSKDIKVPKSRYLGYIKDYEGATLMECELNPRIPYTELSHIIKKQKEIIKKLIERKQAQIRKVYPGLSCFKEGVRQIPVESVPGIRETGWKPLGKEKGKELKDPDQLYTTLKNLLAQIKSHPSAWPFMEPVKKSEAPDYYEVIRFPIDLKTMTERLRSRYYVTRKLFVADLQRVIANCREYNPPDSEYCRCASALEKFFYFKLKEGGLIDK
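Preincubate 20nM GCN5L2 with compound 15 min, RT → add 50uM ThioGlo1 + 75uM H3(1-25) + 70uM acetyl-CoA → read fluorescence 0 and 20 min. Primary qHTS; fluorescent artifacts likely.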
RGS4 inhibitor = Inhibitors of Regulator of G Protein Signaling (RGS) 4: qHTS. hit rate 0.039% among 390,000. Regulator of G-protein signaling 4 (Homo sapiens), P49798. Transcreener GDP fluorescence polarization, RGS4-accelerated GTP hydrolysis. Potency, µM (series often up to 114 µM), for the others: at the top dose activity change, negative = inhibition, usual class: inhibitors; further: potency means the concentration at half of the fitted maximal effect; nearly all actives have a fitted effect of over 75% in size
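MLSMR compounds (23 nl, pin-transferred) preincubated 10 min at room temperature with a 500nM (2x) first reagent, then RGS4 at 900nM (2x) plus Transcreener GDP mix added; fluorescence polarization (620/688 nm) read before and after 90 min at 30 °C.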
Pin1 inh = qHTS Assay to Find Inhibitors of Pin1 | Potency, µM (titrated, usually from 115 µM), inactives show at the highest dose activity, negative = inhibition, actives largely listed as inhibitors | Pin1 FP peptide displacement, HiFluor488, 10 min | Peptidyl-prolyl cis-trans isomerase NIMA-interacting 1 (Homo sapiens), Q13526 | hit rate 0.009% among 390,000; active means well fitted inhibition curve with a large enough effect in the polarisation, with a control signal flat, not every such curve was filed as active; inconclusive means small, poorly fitted or top-dose-only effect, or effect the other way, or a change in a side signal; inactive means no such curve, though single readings can be large or run the other way; the % refers to the polarisation; further: potency means the concentration at half of the fitted maximal effect
hERG WT inh = qHTS for Inhibitors of KCHN2 3.1: Wildtype qHTS. Voltage-gated inwardly rectifying potassium channel KCNH2 (Homo sapiens), Q12809. hit rate 0.37% among 340,000. U2OS, BacMam KCNH2, thallium flux FluxOr; active compounds read low. activity change, % at 1.84 µM;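 active means maximum activity change below -70%; inconclusive means maximum activity change between -70% and -50%; inactive means maximum activity change above -50%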
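U2OS cells transduced with wild-type KCNH2 virus are loaded with FluxOr dye for 45 min, and thallium flux is measured in kinetic reads before and after stimulation buffer. Rate constants are normalized to DMSO controls.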
Tb PGK inh = qHTS Assay to Find Inhibitors of Phosphoglycerate Kinase. PGK/GAPDH coupled, Kinase-Glo luminescence, 60 min. Potency, µM (titrated, usually from 57.5 µM), for the others: top-dose activity change, negative = inhibition, usual class: inhibitors. hit rate 0.043% among 380,000; further: potency means the concentration at half of the fitted maximal effect; nearly all actives have a fitted effect of over 60% in size
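Recombinant glycosomal PGK reaction used 1,3-bisphosphoglycerate generated in-well by GAPDH (100nM final) in 100mM TEA pH 7.6, 5mM MgCl2, 0.01% Tween-20. After 60 minutes at room temperature, ATP was read by Kinase-Glo Plus luminescence end-point.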
The depositor's hits bear a star; i = inactive; ? = inconclusive; · = no result shown; [ ] = dose if it differs, or a comment. Unless noted, the call rests on the fitted dose curve; in most records, active means well fitted curve in the direction sought with a large enough effect; inconclusive means small, poorly fitted or top-dose-only effect, or another doubt; inactive means no such curve, though single readings can be large; an effect the other way counts as inactive or inconclusive. On the % scale 0 is the no-effect control and ±100 the full control effect.

SMILES | KCNH2 3.1 inh | GCN5L2 inh | RGS4 inhibitor | Pin1 inh | hERG WT inh | Tb PGK inh
CCOc1ccc(NCc2cccn2-c2nnc(N3CCC(C(=O)NCCCN4C(C)CCCC4C)CC3)s2)cc1 (configuration not stated) | 13 | 3% | -5%[11.4 µM] | 2% | -228* | i
Cc1ccc(C)c(C(=O)COC(=O)c2cc(S(=O)(=O)N3CCOCC3)ccc2F)c1 | 2 | · | · | · | -77* | 4%
Cc1cc(C)n(-c2nc(-c3ccc(Cl)c(Cl)c3)cs2)n1 | -46 | -9% | -2% | 8% | -125* | 0%
COc1ccc(C(=O)C2CCCN(Cc3cccn3-c3ccccn3)C2)c(OC)c1 (configuration not stated) | -91* | 0% | -7% | 1% | -48 | -7%
CCCN1CCC(N2CCN(c3ccc([N+](=O)[O-])cc3)CC2)CC1 | -79* | -6% | -23% | -3% | -42 | -2%
COc1ccccc1C(=O)N/C(=C/c1ccc(Br)cc1)C(=O)NCCCn1ccnc1 | -99* | -16% | 5% | -1% | -125* | 7%
CN(C)c1cc(-c2ccc(Cl)c(Cl)c2)oc(=O)c1Cl | -98* | 9% | 5% | 0% | 2 | 2%
CN1CCN(C(=O)Nc2ccccc2)CC1 | -2 | -4% | 4% | -2% | 4 | -4%
CCOc1ccc(-n2c(=O)c3c4c(sc3n(CC(=O)NC(C)CC)c2=O)CCCC4)cc1 (configuration not stated) | · | 2% | 22% | -4% | · | 9%
CCn1c(O)c(/C=C/C=C/C=Nc2ccccc2)sc1=S | -184* | -3% | -52% | 38% | -226* | -7%
CCC1=C(c2ccc(C)cc2)S(=O)(=O)N=C1N1CCC(C(=O)NCc2ccc(N(C)C)cc2)CC1 | · | -5% | -9% | 4% | · | 5%
CSCc1nc2scc(-c3ccccc3)c2c(=O)[nH]1 | -92* | -7% | -7% | 2% | 1 | i
COC(=O)C[C@H](NC(=O)Cn1cnc(C(=O)Nc2ccc(C)c(C)c2)n1)C(=O)OC | 13 | 1% | 13% | -7% | -4 | 0%
CC(/C=N/n1c(-c2ccc(Cl)cc2)n[nH]c1=S)=C\c1ccco1 | 6 | -16% | -41% | 15% | 1 | 0%
COc1ccc(-c2nn(-c3ccccc3)cc2/C=C2/SC(=S)N(CCC(=O)O)C2=O)c(C)c1 | -1 | ? | -63%[56.9 µM] | · | 9 | -3%
CCOC(=O)c1c(C)[nH]c(C)c1S(=O)(=O)NC(C)Cc1ccco1 (configuration not stated) | -80* | -12% | -3% | 2% | 5 | 0%
Cc1ccc(NC(=S)Nc2cccc3cnccc23)c(C)c1 | 3 | -10% | -25% | -2% | 1 | -15%
CCCCCOc1ccc(CSC(=N)N)cc1[N+](=O)[O-] | -96* | -4% | 17% | 6% | 29 | 1%
CN(C)[C@H]1C(=O)C(C(=O)NCN2CCCC2)=C(O)[C@]2(O)C(=O)C3=C(O)c4c(O)cccc4[C@](C)(O)[C@H]3C[C@H]12 | · | 1.8µM* | · | · | · | ·
COc1cccc(CNC(=O)c2[nH]c3cc(C)ccc3c2Sc2ccccc2)c1 | · | -6% | 15% | 2% | · | -4%
COCCCn1c(=O)c2ccccc2n(Cc2ccc(C)cc2)c1=O | -123* | -7% | -14% | -10% | 7 | -10%
